According to PubChem BioAssay:
Calls of active or inactive are those of the source.

Columns and labels:
[1] = target: Albumin (Bos taurus) (UniProt P02769); assay: bovine serum albumin binders on microarray, profiling panel, artefact control for SMM control protein annotation, biochemical, small-molecule microarray, Alexa647 label, 635/667 nm fluorescence (AID 1118); details: BSA-A647 binding, fluorescence 635 nm, higher = more signal;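 also: score merges 667 nm emission intensity and signal-to-noise per printed compound spot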
Chain of Albumin (Bos taurus) (P02769 whole entry, looked up): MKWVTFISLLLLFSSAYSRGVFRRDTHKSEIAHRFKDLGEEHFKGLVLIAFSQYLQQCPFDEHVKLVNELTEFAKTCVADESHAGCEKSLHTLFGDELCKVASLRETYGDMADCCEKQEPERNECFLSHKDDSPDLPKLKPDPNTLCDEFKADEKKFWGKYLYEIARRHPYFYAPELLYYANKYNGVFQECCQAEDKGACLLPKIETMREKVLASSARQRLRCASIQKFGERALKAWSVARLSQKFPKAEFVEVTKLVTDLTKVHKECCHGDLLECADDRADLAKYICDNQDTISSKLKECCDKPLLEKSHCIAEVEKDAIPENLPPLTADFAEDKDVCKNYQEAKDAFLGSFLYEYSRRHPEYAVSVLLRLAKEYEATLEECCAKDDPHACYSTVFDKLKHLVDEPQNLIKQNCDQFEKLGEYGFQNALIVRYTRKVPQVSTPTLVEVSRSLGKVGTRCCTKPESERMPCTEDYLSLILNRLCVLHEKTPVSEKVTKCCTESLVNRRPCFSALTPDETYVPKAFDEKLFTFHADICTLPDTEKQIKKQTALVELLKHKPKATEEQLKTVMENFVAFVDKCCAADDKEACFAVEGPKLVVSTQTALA

[2] = small-molecule microarray binders of probe aXIP, primary screen, biochemical, NeuroSMM set, 635/667 nm fluorescence (AID 1119); details: higher = more signal, called active from +8 up or from −8 down;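 also: probe is the protein aXip251-270 applied at 1 µg/mL to compound-printed slides; binding of probe to printed compounds measured as 667 nm fluorescence plus signal to noise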
[3] = small-molecule binders of probe aNOTCH3, primary screen, biochemical, small-molecule microarray, 635/667 nm fluorescence (AID 1120); details: higher = more signal;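 also: probe is a biotin-tagged antibody raised against NOTCH3 rather than NOTCH3 protein; score merges spot fluorescence near 667 nm with spot signal to noise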
[4] = small-molecule binders of probe aNOTCH2, primary screen, biochemical, small-molecule microarray, 635/667 nm fluorescence (AID 1121); details: higher = more signal;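 also: score merges feature fluorescence read at 667 nm with its signal to noise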
[5] = target: Carbonic anhydrase 2 (Homo sapiens) (UniProt P00918); assay: CAII small-molecule binders, profiling panel, biochemical, small-molecule microarray, Alexa647-labelled CAII (AID 1122); details: CAII-A647 binding fluorescence, higher = more signal
[6] = COS7 lysate on small-molecule microarray, probe aHis, 635 nm (AID 1123); details: COS7 cell lysate, fluorescence, higher = more signal;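 also: z-score combines 667nm fluorescence intensity with signal-to-noise per printed compound spot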
[7] = compound binding in COS7 lysate, probe aLAP1, primary screen, cell lysate, small-molecule microarray (AID 1124); details: probe aLAP1, fluorescence, higher = more signal;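 also: lysate comes from COS7 cells expressing LAP1 and is applied at 0.3 µg/mL; score merges spot fluorescence near 667 nm with signal-to-noise over triplicate slides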
[8] = tested on: Sam68 (KHDRBS1); assay: Sam68 small-molecule binders, primary screen, biochemical, small-molecule microarray, 635 nm fluorescence (AID 1125); details: small-molecule microarray binding, higher = more signal;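 also: score merges 667 nm channel intensity with signal to noise over triplicate slides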
[9] = tested on: Chordin-like protein 2 (CHRDL2); assay: CHRDL2 small-molecule binders, primary screen, biochemical, small-molecule microarray, 635 nm fluorescence (AID 1126); details: small-molecule microarray binding, fluorescence 635 nm; higher = more signal;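 also: printed compound slides probed with Chrdl2 protein at 4 µg/mL for 1 h at 4 C; score merges 667 nm emission intensity with signal to noise over three replicate slides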
[10] = target: Concanavalin-A (Canavalia ensiformis) (UniProt P02866); assay: ConA small-molecule binders, primary screen, artefact control for SMM control protein annotation, biochemical, small-molecule microarray, Alexa647 label, 635 nm (AID 1127); details: ConA-A647 binding fluorescence, higher = more signal;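 also: z combines 667 nm emission intensity with signal-to-noise across three replicate slides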
Chain of Concanavalin-A (Canavalia ensiformis) (P02866 whole entry, looked up): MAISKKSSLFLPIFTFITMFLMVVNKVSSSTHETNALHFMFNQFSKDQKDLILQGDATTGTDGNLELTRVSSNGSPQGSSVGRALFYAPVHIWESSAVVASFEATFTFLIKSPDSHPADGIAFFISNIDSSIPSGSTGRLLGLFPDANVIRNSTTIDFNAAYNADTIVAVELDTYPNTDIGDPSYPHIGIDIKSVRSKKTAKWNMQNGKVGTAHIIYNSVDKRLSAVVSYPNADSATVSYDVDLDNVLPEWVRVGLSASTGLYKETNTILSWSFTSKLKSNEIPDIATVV

[11] = anti-His antibody binders, primary screen, artefact control for SMM control protein annotation, biochemical, small-molecule microarray, 635 nm fluorescence (AID 1128); details: anti-His Alexa647 antibody binding, higher = more signal;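 also: score merges feature fluorescence with signal-to-noise for each printed compound spot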
[12] = tested on: Human papillomavirus type 1a E7 protein (residues 1-88); assay: HPV1a E7 small-molecule binders, primary screen, biochemical, small-molecule microarray, residues 1-88, 635 nm (AID 1129); details: small-molecule microarray binding, fluorescence 635 nm; higher = more signal
[13] = target: Focal adhesion kinase 1 (Homo sapiens) (UniProt Q05397); assay: small-molecule microarray binders of FAK, primary screen, biochemical, 635/667 nm fluorescence, BSA, DTT (AID 1130); details: PTK2 binding, 635 nm fluorescence, higher = more signal;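 also: composite of spot emission at 667 nm and signal to noise over triplicate slides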
Chain of Focal adhesion kinase 1 (Homo sapiens) (Q05397 whole entry, looked up): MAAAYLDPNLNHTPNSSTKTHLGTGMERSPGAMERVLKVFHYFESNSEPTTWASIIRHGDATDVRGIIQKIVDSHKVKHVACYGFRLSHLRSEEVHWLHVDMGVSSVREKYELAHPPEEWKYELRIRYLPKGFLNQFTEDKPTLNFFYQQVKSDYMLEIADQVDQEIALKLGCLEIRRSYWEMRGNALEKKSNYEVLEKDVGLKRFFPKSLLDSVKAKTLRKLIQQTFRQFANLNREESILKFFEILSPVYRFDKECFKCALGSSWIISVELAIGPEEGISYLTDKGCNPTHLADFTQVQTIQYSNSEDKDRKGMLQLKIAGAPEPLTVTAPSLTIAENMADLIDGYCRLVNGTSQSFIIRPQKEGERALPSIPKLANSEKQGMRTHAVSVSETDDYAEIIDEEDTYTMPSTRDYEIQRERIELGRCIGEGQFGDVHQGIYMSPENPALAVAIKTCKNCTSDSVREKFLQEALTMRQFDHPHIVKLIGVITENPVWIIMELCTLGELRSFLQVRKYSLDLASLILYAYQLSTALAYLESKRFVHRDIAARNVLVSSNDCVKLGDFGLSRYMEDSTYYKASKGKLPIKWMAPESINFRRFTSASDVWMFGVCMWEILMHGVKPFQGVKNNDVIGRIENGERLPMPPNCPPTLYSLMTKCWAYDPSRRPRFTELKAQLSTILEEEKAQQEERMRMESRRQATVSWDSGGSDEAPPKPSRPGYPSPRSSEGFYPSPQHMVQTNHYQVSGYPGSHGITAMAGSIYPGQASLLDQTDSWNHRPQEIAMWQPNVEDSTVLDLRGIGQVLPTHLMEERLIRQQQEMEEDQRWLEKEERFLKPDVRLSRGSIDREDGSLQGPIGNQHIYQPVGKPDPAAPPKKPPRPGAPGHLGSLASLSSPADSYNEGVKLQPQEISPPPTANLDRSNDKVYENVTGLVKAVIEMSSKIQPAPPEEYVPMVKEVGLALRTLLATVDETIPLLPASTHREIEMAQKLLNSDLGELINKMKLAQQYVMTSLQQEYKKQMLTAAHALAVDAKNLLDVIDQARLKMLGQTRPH

[14] = tested on: Fibrinogen (Alexa647-labelled); assay: fibrinogen binders on compound microarrays, profiling panel, artefact control for SMM control-protein annotation, biochemical, small-molecule microarray, 635/667 nm fluorescence (AID 1131); details: fibrinogen-A647 binding fluorescence, higher = more signal;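 also: z-score merges 667 nm fluorescence with per-spot signal-to-noise over triplicate slides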
[15] = target: Follistatin (Homo sapiens) (UniProt P19883); assay: follistatin binders on small-molecule microarrays, primary screen, biochemical, small-molecule microarray, 635/667 nm fluorescence (AID 1132); details: FST binding, 635 nm fluorescence, higher = more signal
Chain of Follistatin (Homo sapiens) (P19883 whole entry, looked up): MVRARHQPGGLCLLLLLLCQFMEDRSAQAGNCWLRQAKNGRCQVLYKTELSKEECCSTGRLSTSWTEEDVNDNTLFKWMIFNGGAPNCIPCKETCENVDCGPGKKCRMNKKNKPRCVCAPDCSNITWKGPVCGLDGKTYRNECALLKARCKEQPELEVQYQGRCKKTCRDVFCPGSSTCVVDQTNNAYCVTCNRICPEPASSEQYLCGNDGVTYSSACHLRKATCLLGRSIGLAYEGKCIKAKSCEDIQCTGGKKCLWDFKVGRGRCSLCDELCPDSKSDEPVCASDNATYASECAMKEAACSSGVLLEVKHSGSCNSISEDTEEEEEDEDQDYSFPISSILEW

[16] = target: Fibroblast growth factor 2 (Homo sapiens) (UniProt P09038); assay: FGF2 binders on small-molecule microarrays, primary screen, biochemical, small-molecule microarray, 635/667 nm fluorescence (AID 1133); details: small-molecule microarray binding, FGF2, fluorescence 635/667; higher = more signal
Chain of Fibroblast growth factor 2 (Homo sapiens) (P09038 whole entry, looked up): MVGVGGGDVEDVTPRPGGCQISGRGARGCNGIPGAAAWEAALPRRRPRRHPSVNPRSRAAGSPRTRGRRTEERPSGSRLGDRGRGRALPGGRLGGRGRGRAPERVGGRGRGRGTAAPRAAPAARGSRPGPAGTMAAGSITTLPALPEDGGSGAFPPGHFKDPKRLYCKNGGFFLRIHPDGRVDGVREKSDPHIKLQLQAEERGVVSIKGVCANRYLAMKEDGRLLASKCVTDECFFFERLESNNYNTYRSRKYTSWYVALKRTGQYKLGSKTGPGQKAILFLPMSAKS

[17] = mitochondrial membrane potential change in A549 cells, profiling panel, cell-based, JC-1 fluorescence, basal, 24 h, 100 nL (AID 1138); details: higher = more signal;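 also: A549 lung adenocarcinoma cells under basal conditions with no added stimulus; test concentration not given here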
[18] = tested on: Lefty1; assay: Lefty1 binders on small-molecule microarrays, primary screen, biochemical, small-molecule microarray, 635/667 nm fluorescence (AID 1139); details: small-molecule microarray binding, fluorescence 635/667; higher = more signal
[19] = tested on: wheat germ agglutinin (Triticum aestivum), Alexa647-labelled; assay: wheat germ agglutinin binders on compound microarrays, profiling panel, artefact control for SMM control-protein annotation, biochemical, small-molecule microarray, 635/667 nm fluorescence (AID 1140); details: WGA-A647 binding, 635 nm fluorescence, higher = more signal;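 also: score merges 667 nm feature emission with signal to noise over triplicate slides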
[20] = target: Luciferin 4-monooxygenase (Photinus pyralis) (UniProt P08659); assay: firefly luciferase enzyme inhibitors, primary screen, biochemical, luminescence, purified enzyme, 2006 set (AID 1141); details: SteadyGlo luminescence, 30 min, higher = more signal, called active from +8 up or from −8 down;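 also: cell-free assay with purified firefly luciferase at 100 ng per well in PBS; test concentration not given here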
Chain of Luciferin 4-monooxygenase (Photinus pyralis) (P08659 whole entry, looked up): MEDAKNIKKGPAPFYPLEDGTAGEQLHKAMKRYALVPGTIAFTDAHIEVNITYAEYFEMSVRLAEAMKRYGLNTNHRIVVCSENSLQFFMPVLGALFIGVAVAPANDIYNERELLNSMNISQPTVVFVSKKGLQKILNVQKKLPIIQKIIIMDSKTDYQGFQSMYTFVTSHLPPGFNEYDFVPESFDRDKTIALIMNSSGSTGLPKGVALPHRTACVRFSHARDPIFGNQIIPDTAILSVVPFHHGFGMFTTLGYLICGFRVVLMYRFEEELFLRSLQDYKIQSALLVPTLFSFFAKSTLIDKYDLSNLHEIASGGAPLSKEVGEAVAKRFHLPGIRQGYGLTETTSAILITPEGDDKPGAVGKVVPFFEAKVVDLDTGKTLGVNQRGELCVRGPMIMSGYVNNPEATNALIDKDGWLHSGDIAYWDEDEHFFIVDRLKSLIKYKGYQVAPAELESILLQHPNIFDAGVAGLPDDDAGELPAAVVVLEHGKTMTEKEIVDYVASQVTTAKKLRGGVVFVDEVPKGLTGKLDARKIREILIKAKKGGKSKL

Structure (SMILES)	composite z-score [1]	composite Z-score [2]	composite z-score [3]	composite z-score [4]	composite z-score [5]	composite z-score [6]	composite z-score [7]	composite z-score [8]	composite z-score [9]	composite z-score [10]	composite z-score [11]	composite z-score [12]	composite z-score [13]	composite z-score [14]	composite z-score [15]	composite z-score [16]	z-score [17]	composite z-score [18]	composite z-score [19]	z-score [20]
CC(C)[Si]1(C(C)C)OCc2cc(-c3ccc(-c4ccc(Cl)c(Cl)c4)o3)nc(-c3ccc(Oc4ccccc4)cc3)c21	-0.753	-1.23 (inactive)	-0.292	-0.197	-0.554	-0.558	-0.397	-1.08	-1.24	-1.08	-0.768	-1.88	-0.0554	-1.02	-1.21	-1.57	0.229	-1.34	-0.0312	0.586 (inactive)
O=C(N1CCOCC1)[C@]1(CCS(=O)(=O)c2ccccc2)N=C(c2ccc(OCCCO)cc2)O[C@@H]1c1ccccc1	1.03	1.35 (inactive)	0.149	-0.0256	0.441	2.86	0.473	1.31	-0.62	1.21	2.94	1.23	0.99	0.996	1.25	0.23	1.1	-0.588	1.29	-1.55 (inactive)
COc1ccc([Si](C)(C)[C@@H]2[C@@H](CC(=O)N3Cc4ccccc4C[C@H]3CO)O[C@]3(C(=O)N(Cc4ccc(I)cc4)c4ccccc43)[C@H]2C)cc1	-0.145	0.26 (inactive)	0.0676	-0.133	0.284	0.583	-0.098	1	1.35	0.957	0.521	0.963	0.0916	0.838	1.59	1.65	-0.26	1.58	0.373	0.798 (inactive)
C=CC[C@]12N=C(c3ccc(OCCCO)cc3)O[C@H]1c1ccccc1N(CCC)C2=O	-0.0791	1.91 (inactive)	0.467	0.14	0.705	2.85	0.674	1.29	1.2	1.09	2.3	0.917	0.685	0.488	1.46	1.35	0.948	0.613	0.954	-3.66 (inactive)
COCCOC(=O)N1C(=O)[C@@]2(c3cc(C#CC4(O)CCCCCC4)ccc31)[C@H](C(N)=O)[C@H]1C(=O)O[C@H](c3ccccc3)[C@H](c3ccccc3)N1[C@@H]2c1ccc(OCCO)cc1	0.736	0.133 (inactive)	0.086	-0.118	0.566	2.58	0.412	1.3	-0.0029	1.17	2.19	1.21	0.428	0.95	1.34	0.888	-1.71	0.673	1.11	-1.03 (inactive)
[N-]=[N+]=Nc1ccccc1C[C@@]1(C(=O)NCC(O)CO)N=C(c2ccc(OCCCO)cc2)O[C@@H]1c1ccccc1N=[N+]=[N-] (stereo not given in full)	0.874	-0.213 (inactive)	0.204	0.0124	0.78	2.25	1.26	1.12	-0.802	0.902	1.85	1.18	1.03	0.79	0.14	-0.491	-2.28	-0.19	1.13	-4.27 (inactive)
COc1ccc(C(=O)Nc2ccc(CN3C(=O)[C@]4(O[C@H](CC(=O)N(CCO)Cc5ccccc5)[C@@H]([Si](C)(C)c5ccc(OC)cc5)[C@@H]4C)c4ccccc43)cc2)cc1	-0.622	-0.21 (inactive)	-0.0288	-0.193	0.541	1.58	1.62	1.35	1.18	0.905	0.122	1.14	0.677	0.375	1.25	1.31	-0.474	1.32	0.162	0.505 (inactive)
O=C(O)C1=CC[C@H]2C(=O)N(c3ccccc3)C(=O)[C@@H]12	0.342	0.277 (inactive)	0.21	-0.0216	0.425	1.33	0.453	1.31	-0.0125	1.02	0.39	1.2	0.424	0.272	0.845	-0.12	-1.27	0.0347	0.701	1.57 (inactive)
O=C1c2ccccc2[C@@]2(Cc3ccccc3N(CC(F)(F)F)C2=O)[C@H](c2ccc(CO)cc2)N1Cc1ccccc1	-0.507	-0.207 (inactive)	0.0698	-0.219	-0.13	-0.211	0.0163	0.166	0.62	0.0118	-0.713	-0.404	-0.282	-0.243	0.932	1.4	-0.772	0.759	0.0111	0.746 (inactive)
CC1CC/C=C\[C@H]2OC34C=CCN(CCN5CCOCC5)C(=O)[C@H]3N(C(CO)C(C)C)C(=O)[C@@H]4C2C(=O)O1 (stereo not given in full)	-0.466	0.769 (inactive)	-0.111	-0.0837	0.854	0.214	1.47	0.889	-0.571	0.475	-0.622	-0.033	-0.125	-0.248	-0.277	-0.3	0.302	0.544	-0.281	-0.723 (inactive)
COCCCNC(=O)[C@@]1(CCC(=O)OC(C)(C)C)N=C(c2ccc(OCCCO)cc2)O[C@H]1c1ccccc1	0.838	0.0999 (inactive)	0.141	-0.0237	0.696	2.94	0.584	0.748	-0.864	0.525	2.41	1.22	0.0039	0.986	1.36	0.295	1.42	-0.568	0.597	-0.173 (inactive)
